Hits are enriched below; roughly 15% of the tested compounds scored in any of these assays.
Pf growth 48h: inhibits P. falciparum growth in the first generation, 48 h | Potency, µM (series often up to 28.7 µM), usual class: inhibitors | P. falciparum luciferase growth in erythrocytes, 48 h | AID 504832 | actives 5.9% (n = 310,000)
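Luciferase-expressing P. falciparum in infected erythrocytes (2% hematocrit, 0.1% parasitemia final) in RPMI 1640/0.5% Albumax were exposed to compound for 48 hours at 37 C, 5% CO2; growth read as luminescence.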
Sm TGR inh: inhibitors of Schistosoma mansoni thioredoxin glutathione reductase; Q962Y6; purified TGR, DTNB reduction, TNB absorbance 405 nm; Potency, µM (highest dose often 114 µM), most hits filed as inhibitors; actives 3% (n = 360,000); also: nearly all actives have a fitted effect of over 60% in size
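TGR 20 nM + NADPH 100 uM (dispensed conc.), cpd preinc 15 min RT; start with NADPH (500 uM addition) then DTNB (15 mM addition). Kinetic TNB absorbance, 405 nm filter. Four-parameter Hill fit across titration.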
SARS PLpro yeast: inhibitors of SARS-CoV papain-like protease in yeast | S. cerevisiae expressing SARS-CoV PLpro, growth rescue | Potency, µM (series often up to 32.9 µM), actives largely listed as activators | actives 0.19% (n = 330,000); calls by dose curve; also: nearly all actives have a fitted effect of over 55% in size
HCMV inh: inhibitors of human cytomegalovirus. HFF cells, HCMV-luciferase reporter, 72 h; active compounds read low. activity change, negative = inhibition, % at 57.5 µM. actives 4.5% (n = 410,000). AID 1259415; in the data active = activity change below about -60%; inconclusive = no clear call, values can overlap the other calls; inactive = above about -39%
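HFF cells seeded 16 h at 37C, treated with compounds, infected with luciferase-reporter HCMV at MOI 1 PFU/cell; luciferase read at 72 h post infection, normalized to buffer-only and Salinomycin controls.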
HCV inh: blocks hepatitis C virus | AID 651820 | actives 3.4% (n = 340,000) | Huh7.5.1 HCVcc-Cre infection, luciferase reporter, 44 h | Potency, µM (series often up to 41.8 µM), usual class: inhibitors
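Antiviral activity was scored by luciferase reporter output from cells infected with HCVcc-Cre (~0.5 moi) in presence of compound, 44 h infection period, cells seeded 1,000/well 4 h prior.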
Pf growth 96h: P. falciparum growth inhibition at 96 hours. P. falciparum luciferase reporter growth, 96 h. Potency, µM (highest dose often 28.7 µM), usual class: inhibitors. actives 6.9% (n = 320,000)
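Plates of compound plus infected erythrocytes (2% hematocrit, 0.05% parasitemia final) incubate 96 hours, 37 C, 5% CO2. Detection reagent added; reduced luminescence from the parasites' luciferase reporter flags inhibition.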
Numbers stand for hits; n = inactive; u = inconclusive; x = no result shown; [ ] = another dose, or the depositor's remark. Unless noted, calls follow the shape of the dose curve; as a rule, active = well fitted curve in the direction sought with a large enough effect; inconclusive = small, poorly fitted or top-dose-only effect, or another doubt; inactive = no such curve, though single readings can be large; an effect the other way counts as inactive or inconclusive.

SMILES | Pf growth 48h | Sm TGR inh | SARS PLpro yeast | HCMV inh | HCV inh | Pf growth 96h
CC(C)(C)c1cc(C(=O)N/N=C/c2ccc(O)cc2)n(-c2ccccc2)n1 | 9.3µM | n | n | n | n | n
COc1ccc2ccccc2c1C1CC(=O)N2CN(Cc3ccco3)CSC2=C1C#N (centres undefined) | x | 5.6µM | n | n | n | n
O=C(c1ccco1)N1CCN(C(c2cccs2)c2nnnn2C2CCCC2)CC1 (centres undefined) | n | n | n | -100.7 | n | u
CC(C)c1ccc(CN2C(=O)C(n3ccc4ccccc43)c3cc(Cl)ccc32)cc1 (centres undefined) | x | x | x | -76 | x | x
COc1ccc([C@]23Cc4cc(C#N)ccc4C(O2)c2c(cc(-c4ccccc4)oc2=O)O3)cc1 | u | n[22.9 µM] | n[6.58 µM] | x | x | n[5.75 µM]
CCC(=O)Nc1ccc(-c2csc(NNC(C)=O)n2)cc1 | n | u | n | n | n | n
O=C(O)c1ccc(S(=O)(=O)N[C@H](Cc2c[nH]c3ccccc23)C(=O)O)cc1 | n | n | n | x | x | n
CC(C)CN(CC(C)C)CC(O)COc1ccc([N+](=O)[O-])cc1 (centres undefined) | 12µM | n | n | n | n | n
C=C(C)CN=C1NN=C(c2cc(C)n(-c3ccc(C)cc3)c2C)CS1 | u | n | n | n | u | u
CN(C)CCCN(C(=O)c1ccco1)c1nc2ccc(Br)cc2s1 | u | n | n | n | u | u
COc1cc(C(=S)N2CCOCC2)ccc1OC(=O)c1cccc(C)c1 | n | n | n | n | u | n
Cc1ccc(Cn2nnc3c(=O)[nH]c(C4CCN(S(=O)(=O)c5cc(C)ccc5C)CC4)nc32)cc1 | 5.22µM | n | n | n | u | x
COc1ccc(C)cc1N(C(=O)COc1cccc(F)c1)c1nc2ccccc2s1 | 0.74µM | n | n | n | n | u
Cc1cccc(OCC(=O)Nc2c(C(=O)N3CCN(c4ccccc4F)CC3)oc3ccccc23)c1 | x | n | x | n | x | x
CC1=CCC(/C=N\Nc2nnc3c(n2)[nH]c2ccccc23)CC1 (centres undefined) | n | n | n | x | n | u
CCOc1ccc(CCNC(=O)c2ccc3c(c2)NC(=O)C2CCCN32)cc1OCC (centres undefined) | 5.22µM | 50.1µM | n | x | x | 9.28µM
CC(=O)C(Sc1nc(N(C)C)nc(N(C)C)n1)C(=O)Nc1ccccc1 (centres undefined) | n | n | n | n | n | n
Cc1cc(C(=O)OCC(N)=O)c(C)n1-c1ccccc1 | u | n | n | n | n | 2.1µM
COc1ccc(-c2csc(NC(=S)NC(=O)/C=C/c3ccc(C(C)C)cc3)n2)cc1OC | u | n | n | n | u | u
Cn1c(-c2ccccc2)c(Sc2ccccc2)c2cc(-c3ccc4[nH]ccc4c3)ccc21 | x | x | x | n | x | x
CCOc1ccc(S(=O)(=O)N2CCCCC2)cc1NC(=O)Cc1ccsc1 | 10.4µM | n | n | n | u | 11.7µM
Cc1ccc(NC(=O)c2cccc(OCc3c(C)noc3C)c2)cc1S(=O)(=O)Nc1ccccc1Cl | n | n | n | -65.9 | u | u
O=C(NCc1ccc(F)cc1)c1cc2sccc2n1Cc1ccc(F)cc1 | u | n | n | n | u | 10µM
COC(=O)C1=C(C)N(Cc2ccc(OC)c(OC)c2)C(=O)C1 | 13.1µM | n | n | n | n | u
COC(=O)c1c(C)n(-c2ccc(C)cc2)c2ccc(O)cc12 | x | n | n | n | u | 4.15µM
SMILES | Pf growth 48h | Sm TGR inh | SARS PLpro yeast | HCMV inh | HCV inh | Pf growth 96h
CCOc1ccc(NC(=O)CCN2C(=O)c3cccc([N+](=O)[O-])c3C2=O)cc1 | n | n | n | n | n | u
CCN(CC)C(=O)c1[nH]cnc1C(=O)Nc1ccc(Cl)cc1 | n | u | n | n | n | u
C=CCSC1=C(C#N)C(c2ccc(OCC)cc2)CC(=O)N1 (centres undefined) | x | n | n | n | n | 7.38µM
O=C(NCc1nc(-c2ccc(C(F)(F)F)cc2)no1)Nc1ccc(F)cc1F | n | n | n | n | n | n
O=C(c1ccc([N+](=O)[O-])cc1)N1CCOCC1 | x | x | x | n | n | x
CCOC(=O)c1[nH]c2ccc(OC)cc2c1NC(=O)OC | n | n | n | n | n | n
COCCn1c(SCC(=O)Nc2cccc(F)c2)nc2c(c1=O)SCC2 | u | n | n | n | n | u
COc1cccc2c1cc1c(=O)n(CC(=O)N3CCN(c4cccc(C)c4)C(C)C3)nc(C)n12 (centres undefined) | x | n | x | n | x | x
CC1(C)Oc2ccc3ccc(=O)oc3c2/C(=C/NC2CCCCC2)C1=O | u | n | n | u | 10µM | u
O=C(O)C1CC=CCC1C(=O)N1CCN(c2nc(-c3ccccc3Cl)c3cc(Br)ccc3n2)CC1 (centres undefined) | 12µM | n | n | n | u | u
Cc1c(Cl)cccc1NC(=O)C(=O)NCCc1csc(-c2ccc(C(F)(F)F)cc2)n1 | x | n | x | n | x | x
OC[C@H](S)CS | 1.51µM | x | x | x | x | 0.601µM
COc1ccccc1NC(=O)c1c(NCc2ccc(OC)c(OC)c2OC)sc2c1CCC2 | x | n | x | n | x | x
COc1ccccc1CN(C)CC(=O)Nc1cccc(S(=O)(=O)N2CCCCC2)c1 | 12µM | n | n | n | u | u
CCc1ccc(NC(=O)COc2coc(CN3CCc4ccccc4C3)cc2=O)cc1 | 9.3µM | n | n | n | u | u
C=CCn1c(Cc2ccccc2)n[nH]c1=S | n | n | n | n | n | n
COc1cc(OC)c(NS(=O)(=O)c2cc(C(=O)OC(C)C(=O)NC3CC3)c(Cl)cc2Cl)cc1Cl (centres undefined) | u | n | n | n | 11µM | n
COc1ccccc1Cn1c(-c2ccccc2OC)nc2ccccc21 | x | n | n | -68 | n | x
Cc1cc2cc(CN(Cc3cccs3)C(=S)NCc3ccco3)c(=O)[nH]c2cc1C | n | n | n | n | 11.2µM | u
Cc1c(C(=O)Nc2ccc(Br)cc2F)sc2ncnc(N(C)C3CCCCC3)c12 | x | n | x | n | x | x
O=C(C1COc2ccccc2O1)N1CCN(c2nc3ccc(F)cc3s2)CC1 (centres undefined) | x | n | x | u | x | x
CN(C)c1ccc(C(=O)N2CCN(c3cc(C(F)(F)F)nc4ccccc34)CC2)cc1 | u | n | n | n | u | 13µM
COc1ccccc1-n1c(SCC(=O)Nc2cc(C)on2)nc2c([nH]c3ccccc32)c1=O | n | n | n | n | u | 11.7µM
Cn1c(N)c(C(=O)COC(=O)C2CCC(C(C)(C)C)CC2)c(=O)n(C)c1=O (centres undefined) | 13µM | n | n | u | n | x
CC(C)c1ccc(NC2CCCN(C(=O)c3n[nH]c4c3CCC4)C2)cc1 (centres undefined) | n | n | n | n | u | u
SMILES | Pf growth 48h | Sm TGR inh | SARS PLpro yeast | HCMV inh | HCV inh | Pf growth 96h
Nc1nc(N)c2nc(CNc3ccc(C(=O)NC(CCC(=O)O)C(=O)O)cc3)cnc2n1 (centres undefined) | u | n | n | x | n | u
Cc1cc(/C=C2/NC(=O)N(Cc3ccccc3F)C2=O)c(C)n1C | 10µM | u | n | n | u | 10µM
CC(C)c1ccc(-n2nnnc2SCc2nc(N)nc(N)n2)cc1 | x | x | x | n | x | x
CCOc1ccc(N2C(=O)C(c3ccccc3)=C(c3nc4ccccc4s3)C2NC(C)=O)cc1 (centres undefined) | x | n | n | n | n | u
O=C(c1ccc2c(c1)N(Cc1ccccc1F)C(=O)c1ccccc1S2=O)N1CCC(Cc2ccccc2)CC1 (centres undefined) | x | n | x | n | x | x
COc1cccc(C2=CC(=O)C[C@H](c3ccc(Cl)cc3)C2)c1 | 2.9µM | n | n | n | n | u

Screening results: PubChem BioAssay, National Center for Advancing Translational Sciences (NCATS)
